{
  "source": "PubChem BioAssay (Tox21)",
  "note": "Results filed as inconclusive are left out. A call without a number means that no potency is given here. Values without a mark were called inactive. The source made the active and inactive calls. The call rests on the fitted dose curve; in most records, active means well fitted inhibition curve with a large enough effect in the signal ratio in the repeat runs, with a control signal flat; inconclusive means weak or mixed curves, or effect the other way; inactive means flat fitted curve, though single readings scatter; the % refers to the signal ratio.",
  "data": [
    {"target": "D(2) dopamine receptor (Homo sapiens) (UniProt P14416)", "sequence (P14416 whole entry, looked up)": "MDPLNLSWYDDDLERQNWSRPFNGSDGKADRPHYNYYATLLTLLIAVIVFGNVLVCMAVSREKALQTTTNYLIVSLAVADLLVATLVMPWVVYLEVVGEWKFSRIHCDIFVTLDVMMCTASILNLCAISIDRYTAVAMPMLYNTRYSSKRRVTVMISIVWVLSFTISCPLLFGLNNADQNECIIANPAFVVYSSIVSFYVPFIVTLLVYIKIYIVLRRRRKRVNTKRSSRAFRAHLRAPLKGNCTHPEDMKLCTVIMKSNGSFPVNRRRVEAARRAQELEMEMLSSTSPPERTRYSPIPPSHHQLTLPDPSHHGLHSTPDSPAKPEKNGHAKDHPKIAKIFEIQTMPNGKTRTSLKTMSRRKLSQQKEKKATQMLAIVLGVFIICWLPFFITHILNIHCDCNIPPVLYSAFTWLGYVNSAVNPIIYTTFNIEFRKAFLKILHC", "assay": "Dopamine D2 receptor (DRD2) small molecule antagonists, cell-based qHTS assay (AID 1963595)", "settings": "HEK293-DRD2 cAMP HTRF antagonist mode; series mostly up to 92.4 µM; activity change, negative = inhibition: at the top concentration", "text": "National Center for Advancing Translational Sciences [NCATS]\nDivision of Preclinical Innovation [DPI]\nU.S. Environmental Protection Agency [EPA]\nNational Institutes of Environmental Health Sciences [NIEHS]\nNational Toxicology Program [NTP]\nU.S. Food and Drug Administration [FDA]\nDRD2 is the D2 subtype of the dopamine receptor, which is coupled to Gi subtype of G protein-coupled receptor. This G protein-coupled receptor inhibits adenylyl cyclase activity. The DRD2-HEK293 cell line stably expressing D2 dopamine receptor can be used for screening agonists and antagonists of interactions between D2 and its ligands. The Hek293-DRD2 cAMP assay is based on HTRF technology. It measures changes of cAMP accumulation in response to Gi coupled GPCR activation or inhibition.\nTox21 Assay Protocol Summary:\nDRD2-Hek293 cells were dispensed at 600 cells/3uL/well in 1536-well white plates using a Multidrop Dispenser. After the assay plates were incubated at a 37 C/5% CO2 incubator for 24 h, 1 uL of Ro20-1724 at final concentration of 0.1 mM was transferred to the assay plate by a Flying Reagent Dispenser. Following Ro20-1724 addition, 23 nL of compound dissolved in DMSO, positive controls or DMSO only was added to the assay plates via Wako pintool station. The assay plates were incubated at room temperature for 10 min. Next, 1 uL of mixture of NKH477 (final concentration at 200 nM) and quinpirole (final concentration at 12 nM) was added into the plates. After the assay plates were incubated at room temperature for an additional 30 min, 2.5 ul/well of cAMP-d2 and 2.5 ul/well of anti-cAMP-cryptate were added respectively into the assay plates using a Flying Reagent Dispenser. The plates were incubated at room temperature for 1 h. The fluorescence intensity in the plates was measured at 340 nm excitation and 665 & 620 nm emission by an Envision plate reader.", "units": {"activity change, negative = inhibition": "%"}, "values": [
      {"smiles": "CC(=O)Nc1ccccc1", "Potency": "inactive"},
      {"smiles": "CCCCCCCCCCC(CO)CCCCCCCC", "note": "(stereo not given)", "Potency": "inactive"},
      {"smiles": "O=C1O[C@H]([C@@H](O)CO)C(O)=C1O", "Potency": "inactive"},
      {"smiles": "C=Cc1ccc(C)cc1", "Potency": "inactive"},
      {"smiles": "c1cc(-c2ccncc2)ccn1", "activity change, negative = inhibition": -1.52},
      {"smiles": "Oc1ccccc1", "Potency": "inactive"},
      {"smiles": "O=CCc1ccccc1", "Potency": "inactive"},
      {"smiles": "CCc1ccccc1CC", "Potency": "inactive"},
      {"smiles": "CC1(C)[C@@H]2CC[C@@]1(C)C(=O)C2", "Potency": "inactive"},
      {"smiles": "F[B-](F)(F)F", "Potency": "inactive"},
      {"smiles": "NS(=O)(=O)O", "Potency": "inactive"},
      {"smiles": "CCC(=O)OC/C=C/c1ccccc1", "Potency": "inactive"},
      {"smiles": "C=C(C)C(=O)OCCCCCCCCCCCC", "Potency": "inactive"},
      {"smiles": "CCCC(=O)O", "Potency": "inactive"},
      {"smiles": "C=C(C)C(=O)O[C@H]1C[C@@H]2CC[C@@]1(C)C2(C)C", "Potency": "inactive"},
      {"smiles": "O=C(O)CCCCC(=O)O", "Potency": "inactive"},
      {"smiles": "NCCN1CCNCC1", "Potency": "inactive"},
      {"smiles": "CC(C)=CCl", "Potency": "inactive"},
      {"smiles": "OC[C@@H](O)[C@@H](O)[C@H](O)[C@H](O)CO", "Potency": "inactive"},
      {"smiles": "COCN(COC)c1nc(N(COC)COC)nc(N(COC)COC)n1", "Potency": "inactive"},
      {"smiles": "CC(=O)O[C@]1(C(C)=O)CC[C@H]2[C@@H]3C[C@H](C)C4=CC(=O)CC[C@]4(C)[C@H]3CC[C@@]21C", "Potency": "inactive"},
      {"smiles": "C[C@]12C[C@H](O)[C@H]3[C@@H](CCC4=CC(=O)CC[C@@]43C)[C@@H]1CC[C@@H]2C(=O)CO", "Potency": "inactive"},
      {"smiles": "O=C(O)CN(CC(=O)O)CC(=O)O", "Potency": "inactive"},
      {"smiles": "CNC[C@H](O)[C@@H](O)[C@H](O)[C@H](O)CO", "Potency": "inactive"},
      {"smiles": "CCCCCCCC/C=C\\CCCCCCCC(=O)O", "Potency": "inactive"},
      {"smiles": "CNC(=S)N(C)C", "Potency": "inactive"},
      {"smiles": "CC1(C)NC(=O)NC1=O", "Potency": "inactive"},
      {"smiles": "CC[C@H](C)C(=O)O[C@H]1C[C@@H](C)C=C2C=C[C@H](C)[C@H](CC[C@@H]3C[C@@H](O)CC(=O)O3)[C@H]21", "Potency": "inactive"},
      {"smiles": "CCCC(CCC)C(=O)O", "Potency": "inactive"},
      {"smiles": "COc1ccc(OC)cc1", "activity change, negative = inhibition": -2.18},
      {"smiles": "N#Cc1ccccc1", "Potency": "inactive"},
      {"smiles": "Cc1ccc(N)c([N+](=O)[O-])c1", "Potency": "inactive"},
      {"smiles": "CC(C)c1cccc(C(C)C)c1", "Potency": "inactive"},
      {"smiles": "O=C(O)CCCC(=O)O", "Potency": "inactive"},
      {"smiles": "C=CC(C)(CCC=C(C)C)OC(C)=O", "note": "(stereo not given)", "Potency": "inactive"},
      {"smiles": "COc1ccccc1O", "Potency": "inactive"},
      {"smiles": "CC(=O)Nc1c(I)c(NC(C)=O)c(I)c(C(=O)O)c1I", "Potency": "inactive"},
      {"smiles": "CN1C(=O)CC[C@H]1c1cccnc1", "Potency": "inactive"},
      {"smiles": "C=CCc1ccc(O)c(OC)c1", "Potency": "inactive"},
      {"smiles": "COc1ccccc1OCC(O)CO", "note": "(stereo not given)", "Potency": "inactive"}
    ]}
  ]
}
